From PubChem BioAssay (NCI)
The panel holds about 83,000 compounds, 20% with a hit somewhere; the sample as a whole holds those more often.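 Growth was measured after 48 h exposure to one concentration of compound in 96-well plates. Values under 10 count as active.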 Calls of active or inactive are those of the source.

Tested on: SNB-75 CNS
Test: NCI-60 one-dose screen, 48 h (100 = growth as untreated, 0 = no growth, -100 = all killed)
Conditions: 10 µM unless noted

| SMILES | growth |
| --- | --- |
| CCCCCCCCN(CCCCCCCC)C(=O)CCl | 95.4% (inactive) |
| O=C(Nc1ccc(-n2ccc3c(NC(=O)c4ccccc4)nccc32)cc1)c1ccc(N2CCOCC2)c(C(F)(F)F)c1 | 23.5% (inactive) |
| O=C1/C(=C/c2ccccc2)SC(=Nc2ccccc2)N1Nc1ccccc1 | 24.2% (inactive) |
| C[N+](C)(C)CC(=O)N/N=C\c1ccco1 | 83.2% (inactive) |
| CC(C)CCSc1nc(-c2ccc(F)cc2)c(C#N)c(N2CCN(C)CC2)n1 | 73% (inactive) |
| CC(=O)Oc1c(Cl)c(Cl)c(Cl)c(Cl)c1Cl | 80.1% (inactive) |
| CN(C)c1nc(-c2cccs2)n2nc(-c3ccc(Cl)cc3)cc2n1 | -50.4% (active) |
| COc1nccc2c(Sc3ccccc3)nc(N)nc12 | 84.5% (inactive) |
| c1cn2cc(-c3ccc4ncn(C5CCCCC5)c4c3)nc(-c3ccc4c(c3)ncn4C3CCCCC3)c2n1 | -89.6% (active) |
| CCc1onc(-c2ccc(OC)cc2)c1-c1ccccc1OCCN(CC)CC | 60.9% (inactive) |
| CCN(CCC#N)c1ccccc1 | 98.6% (inactive) |
| S=C(S)Oc1cccc2cccnc12 | 87% (inactive) |
| COc1ccccc1CNCCCN1C(=O)c2ccc3c4c(ccc(c24)C1=O)C(=O)N(CCCNCCCN)C3=O | 46% (inactive) |
| CC(C)c1ccc(-c2cnc3nonc3n2)cc1 | 54.3% (inactive) |
| CN1CCCN(CCNc2nccc(-c3c(-c4cccc(O)c4)nc4sccn34)n2)S1(=O)=O | 12.9% (inactive) |
| COc1ccccc1CNCCCN1C(=O)c2ccc3c4c(ccc(c24)C1=O)C(=O)N(CCCCNCCCN)C3=O | 53.9% (inactive) |
| CCC(=O)OCc1ccc(OC)cc1 | 104% (inactive) |
| COc1ccc2[nH]cc(C3(c4c[nH]c5ccc(OC)cc45)C(=O)Nc4ccc(F)cc43)c2c1 | 42.9% (inactive) |
| CN1C(=O)NC(Cc2c[nH]c3c(Cl)cccc23)C1=O (stereo not drawn) | 103% (inactive) |

| SMILES | growth |
| --- | --- |
| NC(N)=N/N=C/c1ccc(Cl)cc1 | 81.1% (inactive) |
| CC(C)(c1ccccc1)c1cc(O)c(C(C)(C)c2ccccc2)cc1O | 43.5% (inactive) |
| COc1cc(-c2nn(C(=O)NCCN3CCN(C)CC3)cc2-c2ccncc2)ccc1Cl | 42.3% (inactive) |
| CCCCCCCCCCCCCCCCCC(=O)[O][Sn]([CH2]CCC)([CH2]CCC)[CH2]CCC | -96.8% (active) |
| CC(C)c1nc2ccccc2n1CC(=O)N/N=C/c1cccc(O)c1 | 94.1% (inactive) |
| O=C(Nc1ccc(Cl)cc1)c1cc(-c2ccc(Cl)cc2)c2sc(=O)[nH]c2n1 | 10.5% (inactive) |
| Oc1ccc(-c2nnc3c4[nH]ccc4ncn23)cc1 | 78.8% (inactive) |
| Cc1nc(N)nc2c1CCC(Nc1ccccc1)S2 (stereo not drawn) | 98.3% (inactive) |
| NNC(=O)CSc1nc2scc(-c3ccccc3)c2c(=O)n1-c1ccccc1 | 88.3% (inactive) |
| COC(=O)C(Br)(C(=O)OC)C(Br)C(Br)C(Br)c1ccccc1 (stereo not drawn) | 92.4% (inactive) |
| COc1cnc2c(c1)C(=O)c1c-2n(CCCN2CCN(C)CC2)c(=O)c2cc(Cl)ccc12 | 38.7% (inactive) |
| COc1cc([N+](=O)[O-])cc(OC)c1OC | 92.2% (inactive) |
| O=c1oc2ccccc2cc1-c1cc(-c2ccc(-c3cc(-c4cc5ccccc5oc4=O)nc(-c4cc5ccccc5oc4=O)c3)cc2)cc(-c2cc3ccccc3oc2=O)n1 | 97.5% (inactive) |
| CCCCCCCOc1cccc(/C=C2\N=C3SCCCN3C2=O)c1 | 91.2% (inactive) |
| CN(C)c1ccc(C2(Cl)c3ccccc3N(C)c3ccccc32)cc1 | 71.2% (inactive) |
| O=C(Nc1cccc(-n2ccc3c(NC(=O)c4ccccc4)nccc32)c1)c1ccc(N2CCOCC2)c(C(F)(F)F)c1 | -12.5% (active) |
| Fc1ccc(-c2nc(-c3ccc(-c4nc5ccc(F)cc5[nH]4)cc3)no2)cc1 | 57.6% (inactive) |
| Clc1ccc(C2=NN[C@H](c3cn(-c4ccccc4)nc3-c3ccccc3)C2)cc1 | 41% (inactive) |
| CNC1=C([N+](=O)[O-])C(c2ccccc2O)C(C#N)=C(c2cccs2)O1 (stereo not drawn) | 84.2% (inactive) |
